Measurements taken from PubChem BioAssay.
For some of these results: Entries with a potency or affinity are not part of this list. Activity calls are given as the source filed them. Unless noted, the rule behind the calls is not given here.

Experiments:
[1] = antimalarial activity against Dd2 strain (AID 2302;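 active = growth inhibition above 50% at the single 2 µM test dose, taken to imply half-maximal potency below 2 µM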;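 note: 0% = DMSO untreated growth and 100% = chloroquine plus artemisinin killed control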); conditions: P. falciparum Dd2 in RBCs, LDH growth readout, 72 h; at 2 µM; stronger effect = higher value
[2] = human hepatoma cell viability loss – ATP luminescence, cytotoxicity control for P. falciparum antimalarial project, primary screen (AID 2303;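 active = inhibition above 50%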;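 note: 0% = DMSO wells and 100% = digitonin-killed cells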); conditions: HepG2 viability, 24-48 h, at 10 µM, stronger effect = higher value
[3] = target: L-lactate dehydrogenase (Plasmodium falciparum (isolate CDC / Honduras)) (UniProt Q27743); assay: PfLDH activity inhibition – cell lysate, 3D7 strain, counter-screen for P. falciparum growth inhibition project (AID 2304);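 note: 0% = vehicle and 100% = reference inhibitor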; conditions: P. falciparum 3D7 crude extract, LDH APAD/NBT absorbance; at 2 µM; stronger effect = higher value
[4] = inhibition of 3D7 malaria parasite growth – strain 3D7 (AID 2306);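 note: 0% = DMSO wells and 100% = chloroquine plus artemisinin control wells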; conditions: P. falciparum 3D7 erythrocytic growth, LDH absorbance, 72 h; at 2 µM; stronger effect = higher value
[5] = target: Calcium-dependent protein kinase 1 (Plasmodium falciparum (isolate 3D7)) (UniProt P62344); assay: PfCDPK1 kinase inhibitors, biochemical, TCAMS library (AID 1159585; cut-off not given, nearly all actives have IC50 up to about 0.98 µM;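 note: inhibitors leave more ATP so luminescence rises with inhibition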); conditions: recombinant PfCDPK1, Kinase-Glo ATP depletion luminescence
[6] = target: Plasmodium falciparum protein kinase 6 (PK6, PF3D7_1337100) (UniProt Q8IDW1); assay: PfPK6 kinase inhibitors, biochemical, TCAMS library (AID 1159586); conditions: recombinant PfPK6, Kinase-Glo ATP depletion luminescence
[7] = target: Protein kinase 7 (PK7), Plasmodium falciparum 3D7 (PF3D7_0213400) (UniProt Q7YTF7); assay: inhibition of Plasmodium PK7 catalytic activity – biochemical, TCAMS antimalarial set, Kinase-Glo luminescence (AID 1159587); conditions: recombinant PfPK7, Kinase-Glo ATP depletion luminescence
[8] = target: Calcium-dependent protein kinase 4 (Plasmodium falciparum (isolate 3D7)) (UniProt Q8IBS5); assay: PfCDPK4 kinase inhibitors, biochemical, TCAMS library (AID 1159588; cut-off not given, nearly all actives have IC50 up to about 0.91 µM); conditions: recombinant PfCDPK4, Kinase-Glo ATP depletion luminescence
Sequence of Calcium-dependent protein kinase 4 (Plasmodium falciparum (isolate 3D7)) (Q8IBS5 whole entry, looked up): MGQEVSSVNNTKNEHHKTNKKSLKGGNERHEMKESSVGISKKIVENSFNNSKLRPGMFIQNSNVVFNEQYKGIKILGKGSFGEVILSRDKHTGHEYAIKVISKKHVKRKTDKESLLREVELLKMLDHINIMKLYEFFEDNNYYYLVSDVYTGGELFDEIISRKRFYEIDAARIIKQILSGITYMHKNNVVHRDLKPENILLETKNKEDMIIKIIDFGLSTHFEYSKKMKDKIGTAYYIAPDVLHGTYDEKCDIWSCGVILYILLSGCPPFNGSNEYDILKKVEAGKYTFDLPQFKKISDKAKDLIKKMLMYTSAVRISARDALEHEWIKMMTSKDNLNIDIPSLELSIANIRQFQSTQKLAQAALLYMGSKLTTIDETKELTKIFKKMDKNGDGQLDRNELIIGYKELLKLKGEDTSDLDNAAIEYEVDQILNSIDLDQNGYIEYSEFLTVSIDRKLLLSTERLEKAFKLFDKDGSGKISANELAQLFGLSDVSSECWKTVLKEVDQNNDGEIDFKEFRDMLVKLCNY

Sequence of L-lactate dehydrogenase (Plasmodium falciparum (isolate CDC / Honduras)) (Q27743 whole entry, looked up): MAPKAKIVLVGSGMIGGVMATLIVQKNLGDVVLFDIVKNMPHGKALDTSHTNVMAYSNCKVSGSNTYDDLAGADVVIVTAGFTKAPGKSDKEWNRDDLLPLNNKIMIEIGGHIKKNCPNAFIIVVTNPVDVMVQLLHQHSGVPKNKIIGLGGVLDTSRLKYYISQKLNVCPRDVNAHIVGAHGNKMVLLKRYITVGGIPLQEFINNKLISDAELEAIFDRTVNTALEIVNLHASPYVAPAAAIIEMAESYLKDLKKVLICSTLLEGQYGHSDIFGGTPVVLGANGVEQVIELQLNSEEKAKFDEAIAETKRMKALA
Sequence of Plasmodium falciparum protein kinase 6 (PK6, PF3D7_1337100) (Q8IDW1 1-305): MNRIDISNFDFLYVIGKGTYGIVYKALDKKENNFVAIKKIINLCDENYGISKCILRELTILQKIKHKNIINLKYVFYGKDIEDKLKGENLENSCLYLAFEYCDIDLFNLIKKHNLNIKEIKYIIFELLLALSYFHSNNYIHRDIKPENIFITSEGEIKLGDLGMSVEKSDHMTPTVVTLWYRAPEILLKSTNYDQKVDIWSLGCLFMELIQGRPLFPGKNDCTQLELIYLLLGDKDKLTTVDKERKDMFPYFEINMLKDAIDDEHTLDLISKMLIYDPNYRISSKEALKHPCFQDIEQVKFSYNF
Sequence of Calcium-dependent protein kinase 1 (Plasmodium falciparum (isolate 3D7)) (P62344 whole entry, looked up): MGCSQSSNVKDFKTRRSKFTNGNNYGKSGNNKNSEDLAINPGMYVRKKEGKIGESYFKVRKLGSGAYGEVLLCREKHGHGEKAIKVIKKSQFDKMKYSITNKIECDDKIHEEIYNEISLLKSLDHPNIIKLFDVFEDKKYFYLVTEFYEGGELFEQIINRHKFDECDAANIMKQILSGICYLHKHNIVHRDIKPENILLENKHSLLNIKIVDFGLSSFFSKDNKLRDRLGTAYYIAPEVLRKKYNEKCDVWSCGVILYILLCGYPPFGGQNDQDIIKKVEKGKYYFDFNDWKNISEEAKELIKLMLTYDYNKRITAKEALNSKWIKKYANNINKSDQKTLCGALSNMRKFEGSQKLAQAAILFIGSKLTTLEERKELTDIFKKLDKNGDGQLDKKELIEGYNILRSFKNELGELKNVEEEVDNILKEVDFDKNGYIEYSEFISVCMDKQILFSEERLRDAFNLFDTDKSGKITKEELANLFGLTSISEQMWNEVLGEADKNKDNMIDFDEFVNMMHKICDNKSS
Sequence of Protein kinase 7 (PK7), Plasmodium falciparum 3D7 (PF3D7_0213400) (Q7YTF7 1-343): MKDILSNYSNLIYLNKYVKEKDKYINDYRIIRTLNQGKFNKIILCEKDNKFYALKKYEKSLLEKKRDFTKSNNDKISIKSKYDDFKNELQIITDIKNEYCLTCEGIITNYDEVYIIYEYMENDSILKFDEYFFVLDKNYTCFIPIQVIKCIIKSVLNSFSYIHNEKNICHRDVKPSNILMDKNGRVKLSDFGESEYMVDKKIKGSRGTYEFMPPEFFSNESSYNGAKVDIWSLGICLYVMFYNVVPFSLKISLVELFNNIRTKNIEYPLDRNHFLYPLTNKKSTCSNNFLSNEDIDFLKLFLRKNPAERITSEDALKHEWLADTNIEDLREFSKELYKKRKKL

Cc1cc(NC(=O)c2cc(Br)ccc2Cl)n(-c2nc(C)c(C)c(=O)[nH]2)n1
active: growth inhibition [1] 83% | inhibition [2] 54% | growth inhibition [4] 91%
inactive: inhibition [3] -2% | outcome [5] | outcome [6] | outcome [7] | outcome [8]

COc1cccc(C=NNc2cc(C)nc3c(OC)cccc23)c1
inactive: inhibition [2] 6% | inhibition [3] -6% | outcome [5] | outcome [6] | outcome [7] | outcome [8]
active: growth inhibition [1] 58% | growth inhibition [4] 99%

CC(COc1ccc2c(c1)OC(C)(C)CC2c1ccccc1)NCC(O)c1cccc(Cl)c1 (stereo not given)
inactive: inhibition [2] 1% | inhibition [3] 3% | outcome [5] | outcome [6] | outcome [7] | outcome [8]
active: growth inhibition [1] 96% | growth inhibition [4] 98%

Cc1cc(C(=O)Nc2ccc(C)c(-c3nc(N(C(=O)c4ccc(F)c(C)c4)C4CCNCC4)nc4c3ccc(=O)n4-c3c(F)cccc3F)c2)ccc1F
active: growth inhibition [1] 99% | growth inhibition [4] 99%
inactive: inhibition [2] 4% | inhibition [3] -3% | outcome [5] | outcome [6] | outcome [7] | outcome [8]

O=C(Cc1ccccc1)NC(Nc1ccc([N+](=O)[O-])cc1)C(Cl)(Cl)Cl (stereo not given)
active: growth inhibition [1] 100% | growth inhibition [4] 99%
inactive: inhibition [2] 21% | inhibition [3] 1% | outcome [5] | outcome [6] | outcome [7] | outcome [8]

Cc1ccc(CNC(=O)[C@H](CC(C)C)Nc2cc(C)nc(NCc3ccccc3C)n2)cc1
active: growth inhibition [4] 87%
inactive: growth inhibition [1] 35% | inhibition [2] 3% | inhibition [3] 1% | outcome [5] | outcome [6] | outcome [7] | outcome [8]

Cc1ccn2cc(-c3ccc(NC(=O)c4ccc(Br)o4)cc3)nc2c1
active: inhibition [2] 100% | growth inhibition [4] 98%
inactive: growth inhibition [1] 41% | inhibition [3] -3% | outcome [5] | outcome [6] | outcome [7] | outcome [8]

CNC(=O)C1Cc2c([nH]c3cc(Br)ccc23)C2(CCN(CCc3ccccc3)CC2)N1 (stereo not given)
active: growth inhibition [4] 101%
inactive: growth inhibition [1] 31% | inhibition [2] 10% | inhibition [3] -8% | outcome [5] | outcome [6] | outcome [7] | outcome [8]

CN1C(C)(C)CC(NC(=O)c2ccc(-c3cc4cc(Cl)c(Cl)cc4[nH]3)o2)CC1(C)C
inactive: growth inhibition [1] 43% | inhibition [2] 21% | inhibition [3] -4% | outcome [5] | outcome [6] | outcome [7] | outcome [8]
active: growth inhibition [4] 101%

CCN(CC)CCN(Cc1ccc(-c2ccc(C(F)(F)F)cc2)cc1)C(=O)Cn1c(CCc2c(F)ccc(F)c2F)nc(=O)c2ccccc21
inactive: inhibition [2] 44% | inhibition [3] -6% | outcome [5] | outcome [6] | outcome [7] | outcome [8]
active: growth inhibition [1] 62% | growth inhibition [4] 98%

CO/C(=C\C=C\c1cc2cc(Cl)c(Cl)cc2[nH]1)C(=O)NCCCNCCN(C)c1ccccc1
active: growth inhibition [1] 55% | growth inhibition [4] 100%
inactive: inhibition [2] 33% | inhibition [3] 2% | outcome [5] | outcome [6] | outcome [7] | outcome [8]

COc1cccc(CC(=O)NC2CCN(c3ccnc4cc(Cl)ccc34)C2)c1 (stereo not given)
active: growth inhibition [1] 85% | growth inhibition [4] 101%
inactive: inhibition [2] 9% | inhibition [3] -2% | outcome [5] | outcome [6] | outcome [7] | outcome [8]

Cc1cc(F)ccc1Nc1nc(N(C)c2ccccc2)c2cccc(O)c2n1
active: growth inhibition [1] 81% | growth inhibition [4] 92%
inactive: inhibition [2] 38% | inhibition [3] 2% | outcome [5] | outcome [6] | outcome [7] | outcome [8]

COc1cc(NC(=O)Nc2cccc3ccccc23)c(OC)cc1Cl
inactive: inhibition [2] -12% | inhibition [3] 3% | outcome [5] | outcome [6] | outcome [7] | outcome [8]
active: growth inhibition [1] 71% | growth inhibition [4] 97%

Cc1cc(NC(=O)Nc2cccc(C#N)c2)c2ccccc2n1
active: growth inhibition [1] 82% | growth inhibition [4] 100%
inactive: inhibition [2] 17% | inhibition [3] -1% | outcome [5] | outcome [6] | outcome [7] | outcome [8]

COc1cc(C)nc2ccc(NC(=O)Nc3ccc([N+](=O)[O-])cc3C)cc12
active: growth inhibition [1] 52% | growth inhibition [4] 90%
inactive: inhibition [2] 10% | inhibition [3] -5% | outcome [5] | outcome [6] | outcome [7] | outcome [8]

COc1cc(NC(=O)c2sc(-c3ccc(Cl)cc3)cc2NC(=O)c2cccnc2)ccc1OCCN1CCCC1
active: growth inhibition [1] 77% | growth inhibition [4] 94%
inactive: inhibition [2] 38% | inhibition [3] -1% | outcome [5] | outcome [6] | outcome [7] | outcome [8]

c1ccc(CN2CCN(c3cc(-c4cncc(-c5ccccc5)c4)nc(-c4ccccc4)n3)CC2)cc1
active: growth inhibition [4] 88%
inactive: growth inhibition [1] 12% | inhibition [2] 9% | inhibition [3] 0% | outcome [5] | outcome [6] | outcome [7] | outcome [8]

O=C(CCC1CCCCC1=O)c1ccccc1 (stereo not given)
inactive: growth inhibition [1] 3% | inhibition [2] 0% | inhibition [3] -4% | outcome [5] | outcome [6] | outcome [7] | outcome [8]
active: growth inhibition [4] 91%

Cc1ccc(NC(=O)c2cccc(CN3CCCN(Cc4cccc(O)c4)CC3)c2)cc1C
inactive: growth inhibition [1] 31% | inhibition [2] 19% | inhibition [3] 1% | outcome [5] | outcome [6] | outcome [7] | outcome [8]
active: growth inhibition [4] 95%
